Out of some 370,000 compounds screened, about 6,800 (1.8%) were called active. Only a selection was taken, and actives are over-represented in it overall. Unmarked numbers belong to inactive results.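 The calls were made as follows: active = activation above a cutoff set at the mean of all screened compounds plus 3 SD (cut at about 10% in these data); inactive = the rest.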
system: Nuclear hormone receptor DAF-12 (Heterodera glycines), GAL4 fusion; assay: H. glycines DAF-12 receptor agonists, primary screen, cell-based, luminescence, HEK293, GAL4 fusion, UAS-luciferase (AID 687014); conditions: HEK293 GAL4-hgDAF12 UAS-luciferase reporter, agonist luminescence; at 6.8 µM; hits give high values; normalized to butyrate control;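 also: 0% = DMSO wells and 100% = sodium butyrate wells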

`CC(C)Cc1cc(C(=O)NCCc2ccccc2)no1` was tested, and the activation was 13% (active).
For `CC1C/C(=N/NC(=O)c2cccs2)CC(C)(C)C1` (centres undefined), the activation was 14% (active).
For `Cc1ccc2nc(-c3ccc(NC(=O)CN(C)S(=O)(=O)c4ccccc4)cc3)sc2c1`, the activation was 11.4% (active).
With `Cc1cccc(N(CC(=O)Nc2ccc(-c3nc4ccc(C)cc4s3)cc2)S(C)(=O)=O)c1` the activation was 15% (active).
For `Cc1cc(N=Nc2ccc3ccccc3c2)ccc1O`, the activation was 15.6% (active).
In the case of `Cc1ccc(COc2ccc(/C=N/NC(=O)CN3CCCCC3)cc2)cc1`, the activation is reported as 10.7% (active).
In the case of `O=C(Nc1ccc2c(c1)CCC2)c1ccc(Br)s1`, the activation is reported as 19.2% (active).
`Cc1cc(OCc2cc(C(=O)NCc3cc(C(C)C)no3)no2)cc(C)c1Cl` was tested, and the activation was 15.1% (active).
In the case of `CCOC(=O)c1ccc2c(c1)nc(C)n2CC`, the activation is reported as 12.8% (active).
`Cc1ccc2cc(/C=N/Nc3ccc(C(=O)O)cc3)c(Cl)nc2c1` was tested, and the activation was 11.9% (active).
With `Cc1ccc(C(=O)NNc2ncnc3ccccc23)cc1` the activation was 16% (active).

Point of comparison: `Cc1cc(=O)[nH]c(SCC(=O)Nc2ccc(F)cc2F)n1`, activation 2.35%. Against it:
- CC(C)Cc1cc(C(=O)Nc2cc(Br)ccc2O)no1 — higher, 6.04%
- O=C(NCCCc1ccccc1)c1cc(COc2c(F)cccc2F)on1 — higher, 4.73%
- O=S1(=O)c2ccc(N3CCN(Cc4ccccc4F)CC3)cc2Oc2ccccc2CN1Cc1cn(Cc2ccc(Cl)cc2)nn1 — lower, 0.48%
- C[C@@H]1CN([C@@H](C)CO)C(=O)c2cccc(NC(=O)Nc3cccc4ccccc34)c2O[C@H]1CN(C)S(=O)(=O)c1ccccc1F — lower, -4.71%
- CN(C)[C@H]1CCN(c2cccc3c2S(=O)(=O)N2CC[C@H](C2)O3)C1 — lower, -1.45%
- CCc1ccc(C(=O)NN=C2CCCCCC2)s1 — higher, 3.37%
- CC1CC(=NNC(=O)C2COc3ccccc3O2)CC(C)(C)C1 (centres undefined) — higher, 3.29%
- COc1ccccc1CCn1cnc(-c2ccccc2)c1C(C)C — lower, -2.29%
- Cc1ccn(CC(=O)N2N=C(C(F)F)CC2(O)C(F)F)n1 (centres undefined) — lower, 1.75%
- Cc1nc2ccc(S(=O)(=O)N(C)CC(=O)NC(C)c3ccccc3)cc2s1 (centres undefined) — lower, -1.17%
- Cc1ccc(N(CC(=O)Nc2cc(C)cc(C)c2)S(=O)(=O)c2cccc3nonc23)cc1 — lower, 1%
- COc1cc(NC(=O)CN(C)S(=O)(=O)c2ccc3nc(C)sc3c2)cc(OC)c1 — lower, -1.83%
- CCN(CC)S(=O)(=O)c1ccc(NC(=O)CN(c2cccc(F)c2)S(C)(=O)=O)cc1 — lower, -0.33%
- Cc1ccc2c(c1)N(CC(=O)N1CCC(C)CC1)C(=O)c1cccnc1O2 — lower, -1.52%
- CC[C@H](NC(=O)[C@H](Cc1ccccc1)NC(=O)[C@H]1O[C@@H](n2cnc3c(=O)[nH]c(N)nc32)[C@H](O)[C@@H]1O)c1ccccc1 — lower, -0.43%
- COc1ccccc1C(=O)CSc1nnc(-c2ccccn2)n1-c1ccccc1 — lower, -5.4%
- COC(=O)[C@H](Cc1ccccc1)NC(=O)Nc1ccc(S(N)(=O)=O)cc1 — lower, -0.11%
- COc1ccc(CN2C/C(=C/c3ccccc3)N3C(=O)C[C@@H](c4ccccc4)N=C23)c(OC)c1 — lower, 1.14%
- Cc1ccc(-n2c(SCC(=O)Nc3cccc4ccccc34)nnc2-c2ccco2)cc1 — lower, -1.7%
- COc1ccc([C@H]2OC(=O)C[C@H]2C(=O)N2CCN(c3ccccc3F)CC2)cc1OC — lower, 0.07%
- Cc1ccc(/C=N/NC(=O)COc2ccccc2-c2ccccc2)cc1 — lower, -6.53%
- O=C(CN1CCSCC1)N/N=C/c1ccc(Cl)cc1 — lower, -0.9%
- Cc1ccc(Cn2cc(CN3[C@@H](C)COc4cc(Br)ccc4S3(=O)=O)nn2)cc1 — lower, -0.49%
- COc1ccc(NC(=O)N(C)C[C@@H]2OCCCC[C@@H](C)Oc3ccc(NC(=O)NC4CCCCC4)cc3C(=O)N([C@H](C)CO)C[C@@H]2C)cc1 — higher, 2.86%
- C[C@@H](CN1C2=NC[C@@H](Cc3ccccc3)N2C[C@H]1Cc1ccc(O)cc1)NC(=O)CCC1CCCCC1 — lower, 1.3%
- CC1CC(C)CN(CCC(=O)Nc2ccc3c(c2)CCC3)C1 (centres undefined) — lower, -2.86%
- CC(C)Oc1ccc(C(=O)NCC(=O)Nc2ccc3c(c2)CCC3)cc1 — lower, 2.22%
- Cc1cccnc1CC(C)NC(=O)c1cc(COc2cncc(Cl)c2)on1 (centres undefined) — lower, 1.14%
- COc1ccc(OCc2cc(C(=O)NCC3(C)COC3)no2)c(Cl)c1 — lower, 0.38%
- Cc1ccc2oc(C(=O)N3CCN(C)C[C@@H]3C(C)C)c(C)c2c1 — higher, 2.43%
- COC(=O)[C@]12C[C@H](CC(=O)NCc3cccs3)C(=O)N(CCc3ccc(OC)c(OC)c3)C1=C[C@H](C(C)C)O[C@@H]2C1CC1 — lower, 1.93%
- CC1=C(C(=O)N2CCOCC2)CC(CC(=O)NCCCN(C)C)C(=O)N1Cc1ccc(C(C)(C)C)cc1 (centres undefined) — lower, 1.86%
- CCOC(=O)c1ccc2c(c1)nc(SCC(=O)NC(C)C)n2CC — lower, -0.22%
- CCn1c(C)nc2cc(C(=O)NNS(=O)(=O)c3ccc(C)cc3C)ccc21 — lower, -0.8%
- Nc1nc2c(ncn2[C@@H]2O[C@H](C(=O)N[C@@H](Cc3ccccc3)C(=O)NCc3ccccc3)[C@@H](O)[C@H]2O)c(=O)[nH]1 — lower, -2.72%
- CCOC(=O)N1CCN(C(=O)C[C@H]2C[C@@]3(C(=O)OC)C(=C[C@H](C4CCCC4)O[C@@H]3C)N(Cc3ccccc3)C2=O)CC1 — lower, -1.3%
- CC(=O)Nc1ccc(C(=O)CSc2nc3ccc(C)cc3[nH]2)cc1 — higher, 8.98%
- CSCC[C@H](NC(=O)OC(C)(C)C)C(=O)N/N=C/c1cc2ccc(C)cc2nc1Cl — lower, -1.8%
- C=C(C)C#CC(Cc1ccccc1)N(CC1CC1)/C(N)=N/C(=O)OCc1ccccc1 (centres undefined) — lower, 1.8%
- COc1cc(/C=C/C(=O)O)cc(S(=O)(=O)Nc2ccccc2SC)c1OC — lower, 1.71%
- Cc1ccc(CCNC(=O)c2ccc3nc4ccccc4c(=O)n3c2)cc1 — higher, 3.9%
- Cn1ncc2c(NNC(=O)Cc3cccc4ccccc34)ncnc21 — lower, -0.95%

Source: PubChem BioAssay AID687014 (The Scripps Research Institute Molecular Screening Center, 2013)
